Out of some 310,000 compounds screened, about 14,000 (4.5%) showed an effect of 50% or more. Effects have a minus sign here. Many of the other results were omitted from the sample, so strong results are more common in it than they were.
target: human ether-à-go-go-related gene (hERG) potassium channel (human, UniProt Q12809); assay: primary screen, population patch clamp on CHO cells stably expressing hERG; higher = less effect of the substance
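Further: peak tail current of the secondary pulse compared with the same well before compound.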

Chain of human ether-à-go-go-related gene (hERG) potassium channel (Q12809 whole entry, looked up): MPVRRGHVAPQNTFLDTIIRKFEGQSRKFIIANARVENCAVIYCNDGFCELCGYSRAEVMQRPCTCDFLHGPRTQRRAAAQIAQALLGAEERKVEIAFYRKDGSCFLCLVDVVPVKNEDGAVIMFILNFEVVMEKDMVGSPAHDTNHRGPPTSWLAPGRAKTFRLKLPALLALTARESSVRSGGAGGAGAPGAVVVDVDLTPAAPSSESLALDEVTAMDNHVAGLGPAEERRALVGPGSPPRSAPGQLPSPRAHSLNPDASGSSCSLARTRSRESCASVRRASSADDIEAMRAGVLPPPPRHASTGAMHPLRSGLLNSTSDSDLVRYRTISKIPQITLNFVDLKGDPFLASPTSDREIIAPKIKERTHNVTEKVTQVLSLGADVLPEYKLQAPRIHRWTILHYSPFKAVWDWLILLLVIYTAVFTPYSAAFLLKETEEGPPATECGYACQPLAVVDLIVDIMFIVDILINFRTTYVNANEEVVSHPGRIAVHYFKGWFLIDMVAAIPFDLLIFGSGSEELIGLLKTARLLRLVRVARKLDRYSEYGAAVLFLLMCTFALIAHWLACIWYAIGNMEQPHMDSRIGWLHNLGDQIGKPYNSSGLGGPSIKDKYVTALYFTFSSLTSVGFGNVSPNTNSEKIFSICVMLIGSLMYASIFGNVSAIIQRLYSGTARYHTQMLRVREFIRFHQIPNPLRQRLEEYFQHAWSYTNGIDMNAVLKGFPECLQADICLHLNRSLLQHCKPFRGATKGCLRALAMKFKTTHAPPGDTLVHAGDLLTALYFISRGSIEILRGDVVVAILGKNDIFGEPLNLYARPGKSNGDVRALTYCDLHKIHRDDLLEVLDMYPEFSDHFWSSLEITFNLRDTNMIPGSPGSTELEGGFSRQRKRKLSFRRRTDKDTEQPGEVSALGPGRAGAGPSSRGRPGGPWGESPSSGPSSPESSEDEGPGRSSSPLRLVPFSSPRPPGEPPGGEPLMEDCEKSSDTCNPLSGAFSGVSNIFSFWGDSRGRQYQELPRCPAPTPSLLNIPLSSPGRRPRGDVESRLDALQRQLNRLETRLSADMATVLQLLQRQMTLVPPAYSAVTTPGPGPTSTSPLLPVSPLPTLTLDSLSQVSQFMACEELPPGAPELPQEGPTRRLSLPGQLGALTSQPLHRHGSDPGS

In order of rising “hERG current change (%, negative = inhibition) at 10uM” value:
1. CCOC(=O)c1ccc(NC(=S)N(CCN2CCCCCC2)Cc2ccco2)cc1  -78.3%
2. CCOC(=O)c1ccc(NC(=S)N(CCCN(CC)CC)Cc2ccco2)cc1  -76.7%
3. CCOC(=O)c1ccc(NC(=S)N(CCCN2CCCCC2)Cc2ccco2)cc1  -72.7%
4. CCOC(=O)c1ccc(NC(=S)N(CCCN2CCCC(C)C2)Cc2ccco2)cc1 (centres unmarked)  -70.9%
5. C=CCN1C(=O)/C(=C/C=C2/N(CC)c3ccc(S(=O)(=O)N(C)C)cc3N2CC)SC1=S  -56%
6. COc1ccc(-n2c(CN3CCN(c4ccccn4)CC3)nc3ccc([N+](=O)[O-])cc3c2=O)c(OC)c1  -55.5%
7. C=C(C)COc1ccc(-c2[nH]ncc2Oc2ccccc2OC)c(O)c1  -55.2%
8. CCOC(=O)C1CCN(Cc2nc3ccc([N+](=O)[O-])cc3c(=O)n2-c2ccc(OC)cc2OC)CC1  -53.8%
9. COc1cccc(-n2c(CN3CCN(Cc4ccccc4)CC3)nc3ccc([N+](=O)[O-])cc3c2=O)c1  -52.8%
10. CCN1CCN(Cc2nc3ccc([N+](=O)[O-])cc3c(=O)n2-c2ccc(OC)cc2OC)CC1  -52%
11. COc1ccc(-n2c(CN3CCN(Cc4ccccc4)CC3)nc3ccc([N+](=O)[O-])cc3c2=O)c(OC)c1  -51.1%
12. CCc1ccccc1NC(=S)N(CCN1CCCCCC1)Cc1ccco1  -46.8%
13. COc1ccc(-n2c(CN3CCN(c4ccc(F)cc4)CC3)nc3ccc([N+](=O)[O-])cc3c2=O)c(OC)c1  -44.6%
14. COc1cccc(-n2c(CN3CCN(c4ccccn4)CC3)nc3ccc([N+](=O)[O-])cc3c2=O)c1  -40%
15. COc1ccc(-n2c(CN3CCN(C)CC3)nc3ccc([N+](=O)[O-])cc3c2=O)c(OC)c1  -38.4%
16. CCCc1nc2oc3cc(OC)ccc3c(=O)c2c(=O)n1CCc1ccccc1  -38.3%
17. COc1cccc(-n2c(CN3CCN(C)CC3)nc3ccc([N+](=O)[O-])cc3c2=O)c1  -33.1%
18. CCOC(=O)C1CCCN(Cc2nc3ccc([N+](=O)[O-])cc3c(=O)n2-c2ccc(OC)cc2OC)C1 (centres unmarked)  -28.9%
19. CCCCCn1cnnc1SCC(=O)c1ccc2c(c1)OCO2  -27.9%
20. CC1Sc2ccc(S(=O)(=O)N3CCC(C(=O)N(C)Cc4ccco4)CC3)cc2NC1=O (centres unmarked)  -24.7%
21. CC(NC(=O)COC(=O)c1ccc([N+](=O)[O-])s1)c1ccccc1 (centres unmarked)  -20.8%
22. CCOC(=O)Cc1cc(=O)n2[nH]c(-c3ccc(Cl)cc3)cc2n1  -20.4%
23. CCC(C)c1ccc(NC(=O)C/C(C)=N/NC(=O)c2cnccn2)cc1 (centres unmarked)  -17.2%
24. C=C(C)COc1ccc(-c2[nH]ncc2Oc2ccc(OC)cc2)c(O)c1  -14.9%
25. Cn1ncc(Cl)c1C(=O)N1CCc2ccccc21  -13.9%
26. COC(=O)C1=C(C(=O)OC)[C@@H]2N(Cc3ccccc3)c3ccccc3[C@@]23C[C@@H](C(=O)OC)N(C(=O)NC2CCCCC2)C3=N1  -12.1%
27. Cc1nn(C)c(NC(=O)c2ccc(Cl)cc2Cl)c1Br  -11.4%
28. CCOC(=O)c1ccc(NC(=S)NCc2ccco2)cc1  -11.1%
29. COc1ccc(-n2c(CN3CCN(c4ccccc4)CC3)nc3ccc([N+](=O)[O-])cc3c2=O)c(OC)c1  -10.8%
30. O=S(=O)(c1ccccc1Cl)N1CCCC1c1nc(-c2cccc(Cl)c2)no1 (centres unmarked)  -9.49%
31. COc1cccc(-n2c(CN3CCN(c4ccccc4)CC3)nc3ccc([N+](=O)[O-])cc3c2=O)c1  -8.34%
32. CC(=O)c1ccc(NC(=O)CO/N=C(\C)c2cccs2)cc1  -8.22%
33. COc1ccc(-n2c(CN3CCC(C(N)=O)CC3)nc3ccc([N+](=O)[O-])cc3c2=O)c(OC)c1  -3.9%
34. CCOc1ccccc1/C=C/c1onc(C)c1S(=O)(=O)N1CCC(C(=O)N(CC)CC)CC1  -3.33%
35. COc1ccc(-n2c(CN3CCOCC3)nc3ccc([N+](=O)[O-])cc3c2=O)c(OC)c1  -3.17%
36. COc1ccc(-n2c(=O)c(NC(=O)c3ccccc3)c3n(c2=S)CCCCC3)cc1  -3.03%
37. COc1ccc(NC(=O)c2sc(SC)nc2N)cc1  -0.0249%
38. CCN1C(=O)/C(=C/C=C2\N(CC)c3cc(S(=O)(=O)N(C)C)ccc3N2c2ccccc2)SC1=S  0.17%
39. Cc1nc2c3ccccc3nc(SCC(=O)c3ccc(Cl)cc3)n2n1  2.48%
40. COc1ccc(C2NC(C(=O)O)CS2)cc1COCC(F)(F)F (centres unmarked)  3.38%
41. COc1ccc(Cl)cc1NC(=O)C1CCN(S(C)(=O)=O)CC1  3.72%
42. CCc1ccc(CN(C)C(=O)CC2C(=O)NCCN2Cc2ccoc2)cc1 (centres unmarked)  4.18%
43. C=C(C)COc1ccc(-c2[nH]ncc2Oc2ccccc2OCC)c(O)c1  4.65%
44. COc1ccc(-n2c(CN3CCC(C)CC3)nc3ccc([N+](=O)[O-])cc3c2=O)c(OC)c1  4.93%
45. O=C(Nc1ccccn1)c1ccc2c(c1)S(=O)(=O)c1ccccc1C2=O  6.46%
46. COC(=O)CSc1[nH]c2ccccc2c1[N+](=O)[O-]  7.33%
47. O=C(NCc1cccnc1)c1ccc(NC(=O)c2ccc([N+](=O)[O-])cc2)cc1  9.09%
48. C=CCN1C(=O)/C(=C\C=C2\N(C)c3ccccc3C2(C)C)SC1=S  10.7%
49. CCOC(=O)c1ccc(NC(=O)C(=O)NCc2ccco2)cc1  15.7%
50. O=C(O)c1ccc(NS(=O)(=O)c2ccc(NC(=O)c3ccccc3Cl)cc2)cc1  19%

Source: publication PMC4336329 (PLoS ONE, 2015)
